We go through one sequence from paper PMC7862700, “An all-to-all approach to the identification of sequence-specific readers for epigenetic DNA modifications on cytosine”.

What all share (assay): DAPPL (digital affinity profiling via proximity ligation, sequencing); 10 mM Tris-HCl pH 7.5, 50 mM NaCl, 1 mM DTT, 4% glycerol, room temperature, 30 min; GST-TFs on glutathione beads, 16-mer random dsDNA library, 0.1% formaldehyde crosslink after washing; high values mean tight binding
The target of assay [1] is T1, FLI1 (Homo sapiens, UniProt Q01543 1-452).
T1 sequence: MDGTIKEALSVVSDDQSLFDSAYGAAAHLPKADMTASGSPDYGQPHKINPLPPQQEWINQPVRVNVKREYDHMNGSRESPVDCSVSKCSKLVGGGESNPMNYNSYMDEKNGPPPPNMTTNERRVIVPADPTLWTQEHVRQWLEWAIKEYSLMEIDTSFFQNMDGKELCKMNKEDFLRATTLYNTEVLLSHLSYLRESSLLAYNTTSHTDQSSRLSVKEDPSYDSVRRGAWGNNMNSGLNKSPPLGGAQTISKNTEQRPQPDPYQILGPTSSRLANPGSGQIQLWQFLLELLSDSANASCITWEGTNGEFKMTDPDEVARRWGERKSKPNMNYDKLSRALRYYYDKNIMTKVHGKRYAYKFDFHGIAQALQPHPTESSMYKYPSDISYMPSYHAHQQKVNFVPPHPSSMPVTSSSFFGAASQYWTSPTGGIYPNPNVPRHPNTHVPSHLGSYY
To be noted: protein: recombinant; tags: N-terminal GST; dsDNA, one strand shown. In a few lines: (§1)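 Pools of DNA-barcoded human transcription factors, expressed in yeast as GST fusions on glutathione beads and combined with a tag-only sample, were incubated with 200 nmole of a 16-mer random double-stranded DNA library. Incubation took 30 min at room temperature in Tris/NaCl/DTT/glycerol buffer and was followed by washing, 0.1% formaldehyde crosslinking, proximity ligation (BsaI/T4 ligase, 1 h, 37 °C), PCR amplification and sequencing on an Illumina NextSeq500. Binding signal is the ratio of a hexamer's read frequency for a factor to its frequency for the tag-only sample.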

The target in assay [2] is T2, ELK1 (Homo sapiens, UniProt P19419 1-428).
T2 sequence: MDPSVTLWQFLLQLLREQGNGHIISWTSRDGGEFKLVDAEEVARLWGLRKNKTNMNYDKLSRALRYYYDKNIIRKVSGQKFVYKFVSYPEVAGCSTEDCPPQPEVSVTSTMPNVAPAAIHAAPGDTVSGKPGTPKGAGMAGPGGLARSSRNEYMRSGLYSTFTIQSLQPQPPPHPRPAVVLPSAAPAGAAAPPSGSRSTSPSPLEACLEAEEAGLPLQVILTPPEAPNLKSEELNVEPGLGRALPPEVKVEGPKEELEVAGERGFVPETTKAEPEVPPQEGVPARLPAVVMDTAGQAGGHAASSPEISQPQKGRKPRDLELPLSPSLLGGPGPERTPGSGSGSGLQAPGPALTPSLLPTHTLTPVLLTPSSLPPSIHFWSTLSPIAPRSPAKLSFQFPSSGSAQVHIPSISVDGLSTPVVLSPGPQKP
To be noted: protein: recombinant; tags: N-terminal GST; dsDNA, one strand shown. In a few lines: as §1

The target in assay [3] is T3, GABPA (Homo sapiens, UniProt Q06546 1-454).
T3 sequence: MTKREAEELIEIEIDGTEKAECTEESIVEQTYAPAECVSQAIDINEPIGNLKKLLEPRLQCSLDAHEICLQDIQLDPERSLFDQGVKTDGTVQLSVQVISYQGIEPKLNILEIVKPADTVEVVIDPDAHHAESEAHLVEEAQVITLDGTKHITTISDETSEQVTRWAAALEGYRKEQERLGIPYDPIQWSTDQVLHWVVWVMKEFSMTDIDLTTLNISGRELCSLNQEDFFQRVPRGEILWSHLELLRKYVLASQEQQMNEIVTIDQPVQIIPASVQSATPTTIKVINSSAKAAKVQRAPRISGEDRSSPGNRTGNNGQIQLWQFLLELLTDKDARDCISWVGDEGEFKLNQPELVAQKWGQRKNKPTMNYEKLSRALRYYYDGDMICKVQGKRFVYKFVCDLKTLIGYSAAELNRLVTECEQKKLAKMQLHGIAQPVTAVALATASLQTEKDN
To be noted: protein: recombinant; tags: N-terminal GST; dsDNA, one strand shown. Summed up:
as §1

For assay [4], the target named is T4, ERG (Homo sapiens, UniProt P11308 1-479).
T4 sequence: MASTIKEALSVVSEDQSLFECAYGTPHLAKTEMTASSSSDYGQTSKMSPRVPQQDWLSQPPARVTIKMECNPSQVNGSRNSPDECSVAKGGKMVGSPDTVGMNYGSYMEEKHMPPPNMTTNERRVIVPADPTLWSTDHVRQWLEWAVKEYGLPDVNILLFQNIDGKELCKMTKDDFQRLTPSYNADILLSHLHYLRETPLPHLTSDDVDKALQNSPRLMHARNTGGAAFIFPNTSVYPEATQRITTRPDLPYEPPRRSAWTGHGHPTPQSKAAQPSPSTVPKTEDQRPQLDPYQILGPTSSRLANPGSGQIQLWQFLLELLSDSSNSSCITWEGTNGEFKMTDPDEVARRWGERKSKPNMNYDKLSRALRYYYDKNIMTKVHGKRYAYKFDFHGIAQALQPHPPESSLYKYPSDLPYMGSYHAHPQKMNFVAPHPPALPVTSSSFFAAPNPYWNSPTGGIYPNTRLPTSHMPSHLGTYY
To be noted: protein: recombinant; tags: N-terminal GST; dsDNA, one strand shown. In a few lines:
as §1

Assay [5] concerns the target ELF1 (Homo sapiens, UniProt P32519 1-619). The following applies: protein: recombinant; tags: N-terminal GST; dsDNA, one strand shown. Summed up:
as §1

In assay [6] the target is T5, EHF (Homo sapiens, UniProt Q9NZC4 1-300).
T5 sequence: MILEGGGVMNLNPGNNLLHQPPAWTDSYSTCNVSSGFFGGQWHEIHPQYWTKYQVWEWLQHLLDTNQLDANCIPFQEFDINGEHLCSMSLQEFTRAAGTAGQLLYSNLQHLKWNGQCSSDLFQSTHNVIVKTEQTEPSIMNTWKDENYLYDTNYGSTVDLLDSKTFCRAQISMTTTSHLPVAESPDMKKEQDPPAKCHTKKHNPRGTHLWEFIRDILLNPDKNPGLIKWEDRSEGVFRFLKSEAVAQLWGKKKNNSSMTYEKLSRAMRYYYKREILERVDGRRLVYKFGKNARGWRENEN
To be noted: protein: recombinant; tags: N-terminal GST; dsDNA, one strand shown. Summed up: as §1

Assay [7] has as its target SPIB (Homo sapiens, UniProt Q01892 1-262). To be noted: protein: recombinant; tags: N-terminal GST; dsDNA, one strand shown. In a few lines: as §1
The target in assay [8] is T6, ELK3 (Homo sapiens, UniProt P41970 1-407).
T6 sequence: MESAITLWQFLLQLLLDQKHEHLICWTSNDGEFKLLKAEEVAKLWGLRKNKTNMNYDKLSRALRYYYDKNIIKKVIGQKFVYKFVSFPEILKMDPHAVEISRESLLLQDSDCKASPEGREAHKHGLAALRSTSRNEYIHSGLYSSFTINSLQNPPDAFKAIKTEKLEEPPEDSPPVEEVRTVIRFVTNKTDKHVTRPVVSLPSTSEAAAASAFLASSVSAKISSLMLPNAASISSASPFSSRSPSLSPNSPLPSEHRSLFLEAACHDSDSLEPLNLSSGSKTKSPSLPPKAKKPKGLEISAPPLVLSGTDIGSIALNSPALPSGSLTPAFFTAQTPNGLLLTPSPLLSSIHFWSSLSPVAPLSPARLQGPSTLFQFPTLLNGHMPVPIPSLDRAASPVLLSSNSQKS
To be noted: protein: recombinant; tags: N-terminal GST; dsDNA, one strand shown. Summed up:
as §1

For assay [9], the target named is T7, FEV (Homo sapiens, UniProt Q99581 1-238).
T7 sequence: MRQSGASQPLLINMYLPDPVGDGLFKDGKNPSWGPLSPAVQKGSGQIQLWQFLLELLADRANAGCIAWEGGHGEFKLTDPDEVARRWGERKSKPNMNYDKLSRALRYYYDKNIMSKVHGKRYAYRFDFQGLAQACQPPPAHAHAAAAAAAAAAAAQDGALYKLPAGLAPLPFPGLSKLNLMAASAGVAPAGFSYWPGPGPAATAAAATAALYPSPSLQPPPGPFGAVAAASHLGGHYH
The following applies: protein: recombinant; tags: N-terminal GST; dsDNA, one strand shown. In a few lines: as §1

The target in assay [10] is ETV5 (Homo sapiens, UniProt P41161 1-510). To be noted: protein: recombinant; tags: N-terminal GST; dsDNA, one strand shown. Summed up:
as §1

Assay [11] deals with HSF1 (Homo sapiens, UniProt Q00613 1-529). The following applies: protein: recombinant; tags: N-terminal GST; chain copies: 3; dsDNA, one strand shown. In a few lines: as §1
Sequence of HSF1 (Q00613 whole entry): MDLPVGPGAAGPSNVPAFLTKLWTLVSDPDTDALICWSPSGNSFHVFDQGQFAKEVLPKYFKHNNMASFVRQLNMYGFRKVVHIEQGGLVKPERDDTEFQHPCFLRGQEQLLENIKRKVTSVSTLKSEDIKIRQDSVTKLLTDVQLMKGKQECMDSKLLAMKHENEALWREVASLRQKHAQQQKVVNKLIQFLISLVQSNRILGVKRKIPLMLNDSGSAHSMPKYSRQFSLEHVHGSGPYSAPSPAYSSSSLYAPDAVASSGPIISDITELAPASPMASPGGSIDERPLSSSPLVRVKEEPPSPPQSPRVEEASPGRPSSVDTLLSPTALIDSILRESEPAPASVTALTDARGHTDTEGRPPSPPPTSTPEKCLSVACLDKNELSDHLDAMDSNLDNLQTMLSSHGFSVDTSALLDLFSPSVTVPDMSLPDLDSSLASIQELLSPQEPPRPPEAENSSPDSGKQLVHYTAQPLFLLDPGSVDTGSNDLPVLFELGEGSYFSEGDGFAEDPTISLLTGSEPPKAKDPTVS
Assay [12] concerns the target T8, SPIC (Homo sapiens, UniProt Q8N5J4 1-248).
T8 sequence: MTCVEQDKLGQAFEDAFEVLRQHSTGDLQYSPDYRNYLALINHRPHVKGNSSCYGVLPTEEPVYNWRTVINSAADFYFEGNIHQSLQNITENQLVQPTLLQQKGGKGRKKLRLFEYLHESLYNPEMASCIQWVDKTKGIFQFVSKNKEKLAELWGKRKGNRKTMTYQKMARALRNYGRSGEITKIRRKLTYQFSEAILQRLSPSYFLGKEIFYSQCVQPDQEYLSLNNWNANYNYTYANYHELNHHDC
The following applies: protein: recombinant; tags: N-terminal GST; dsDNA, one strand shown. In a few lines:
as §1

The target of assay [13] is ELF4 (Homo sapiens, UniProt Q99607 1-663). The following applies: protein: recombinant; tags: N-terminal GST; dsDNA, one strand shown. In a few lines:
as §1

The target of assay [14] is T9, ELK4 (Homo sapiens, UniProt P28324-2 1-405).
T9 sequence: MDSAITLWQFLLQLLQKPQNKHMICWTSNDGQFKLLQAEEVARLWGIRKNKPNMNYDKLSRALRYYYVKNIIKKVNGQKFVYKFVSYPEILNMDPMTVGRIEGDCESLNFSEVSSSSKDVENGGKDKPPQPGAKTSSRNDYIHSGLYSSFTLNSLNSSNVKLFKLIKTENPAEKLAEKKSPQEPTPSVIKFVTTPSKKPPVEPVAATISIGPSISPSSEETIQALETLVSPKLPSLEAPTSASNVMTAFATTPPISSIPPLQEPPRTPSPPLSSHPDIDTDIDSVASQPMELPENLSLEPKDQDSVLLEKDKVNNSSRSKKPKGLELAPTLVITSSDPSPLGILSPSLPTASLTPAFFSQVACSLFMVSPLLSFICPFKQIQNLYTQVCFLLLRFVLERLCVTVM
To be noted: protein: recombinant; tags: N-terminal GST; dsDNA, one strand shown. In a few lines:
as §1

In assay [15] the target is T10, ETV2 (Homo sapiens, UniProt O00321 1-342).
T10 sequence: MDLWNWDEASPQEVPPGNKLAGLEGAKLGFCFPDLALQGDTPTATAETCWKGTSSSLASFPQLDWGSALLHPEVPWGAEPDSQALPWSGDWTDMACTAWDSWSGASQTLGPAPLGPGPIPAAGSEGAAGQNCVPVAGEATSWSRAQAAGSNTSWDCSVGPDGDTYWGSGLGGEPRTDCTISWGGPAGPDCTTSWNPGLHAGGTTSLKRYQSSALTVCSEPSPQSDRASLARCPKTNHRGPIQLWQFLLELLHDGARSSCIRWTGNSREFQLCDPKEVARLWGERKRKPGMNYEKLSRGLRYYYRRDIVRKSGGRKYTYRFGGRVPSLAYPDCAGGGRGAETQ
The following applies: protein: recombinant; tags: N-terminal GST; dsDNA, one strand shown. Summed up: as §1

For assay [16], the target named is T11, ELF3 (Homo sapiens, UniProt P78545 1-371).
T11 sequence: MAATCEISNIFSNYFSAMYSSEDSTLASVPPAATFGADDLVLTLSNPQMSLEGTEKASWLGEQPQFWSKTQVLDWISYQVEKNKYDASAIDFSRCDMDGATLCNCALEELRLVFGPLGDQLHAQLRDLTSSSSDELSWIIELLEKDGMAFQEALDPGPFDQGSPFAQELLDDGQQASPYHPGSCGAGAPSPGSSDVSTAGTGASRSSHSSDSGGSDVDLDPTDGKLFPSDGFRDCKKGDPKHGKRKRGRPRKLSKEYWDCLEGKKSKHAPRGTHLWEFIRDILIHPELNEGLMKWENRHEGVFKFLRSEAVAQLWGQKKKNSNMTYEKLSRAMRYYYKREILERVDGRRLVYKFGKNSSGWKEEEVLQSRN
The following applies: protein: recombinant; tags: N-terminal GST; dsDNA, one strand shown. In a few lines: as §1

Assay [17] has as its target CRX (Homo sapiens, UniProt O43186 1-299). To be noted: protein: recombinant; tags: N-terminal GST; dsDNA, one strand shown. Summed up:
as §1

For assay [18], the target named is ETV1 (Homo sapiens, UniProt P50549 1-477). To be noted: protein: recombinant; tags: N-terminal GST; dsDNA, one strand shown. In a few lines:
as §1

Sequence of CRX (O43186 whole entry): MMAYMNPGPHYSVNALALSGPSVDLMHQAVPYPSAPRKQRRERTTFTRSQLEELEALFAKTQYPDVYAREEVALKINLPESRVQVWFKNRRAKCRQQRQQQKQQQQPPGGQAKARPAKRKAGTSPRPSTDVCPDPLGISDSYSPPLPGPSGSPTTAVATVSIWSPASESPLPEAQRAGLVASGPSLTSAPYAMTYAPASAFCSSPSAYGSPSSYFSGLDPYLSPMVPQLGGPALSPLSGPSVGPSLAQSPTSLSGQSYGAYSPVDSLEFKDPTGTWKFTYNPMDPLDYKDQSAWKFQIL
Sequence of ETV1 (P50549 whole entry): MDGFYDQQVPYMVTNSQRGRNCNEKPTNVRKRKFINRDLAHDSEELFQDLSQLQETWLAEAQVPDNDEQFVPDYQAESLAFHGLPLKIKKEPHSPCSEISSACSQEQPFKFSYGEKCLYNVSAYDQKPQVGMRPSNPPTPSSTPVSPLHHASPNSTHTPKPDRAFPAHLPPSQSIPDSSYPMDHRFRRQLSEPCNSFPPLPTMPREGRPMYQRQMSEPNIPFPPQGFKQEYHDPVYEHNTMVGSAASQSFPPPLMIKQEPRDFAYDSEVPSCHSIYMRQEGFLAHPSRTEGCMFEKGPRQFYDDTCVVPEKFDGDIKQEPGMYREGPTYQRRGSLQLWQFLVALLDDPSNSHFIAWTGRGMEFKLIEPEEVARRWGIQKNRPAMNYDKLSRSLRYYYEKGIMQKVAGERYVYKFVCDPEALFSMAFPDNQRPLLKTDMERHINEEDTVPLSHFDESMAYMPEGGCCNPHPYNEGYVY
Sequence of ETV5 (P41161 whole entry): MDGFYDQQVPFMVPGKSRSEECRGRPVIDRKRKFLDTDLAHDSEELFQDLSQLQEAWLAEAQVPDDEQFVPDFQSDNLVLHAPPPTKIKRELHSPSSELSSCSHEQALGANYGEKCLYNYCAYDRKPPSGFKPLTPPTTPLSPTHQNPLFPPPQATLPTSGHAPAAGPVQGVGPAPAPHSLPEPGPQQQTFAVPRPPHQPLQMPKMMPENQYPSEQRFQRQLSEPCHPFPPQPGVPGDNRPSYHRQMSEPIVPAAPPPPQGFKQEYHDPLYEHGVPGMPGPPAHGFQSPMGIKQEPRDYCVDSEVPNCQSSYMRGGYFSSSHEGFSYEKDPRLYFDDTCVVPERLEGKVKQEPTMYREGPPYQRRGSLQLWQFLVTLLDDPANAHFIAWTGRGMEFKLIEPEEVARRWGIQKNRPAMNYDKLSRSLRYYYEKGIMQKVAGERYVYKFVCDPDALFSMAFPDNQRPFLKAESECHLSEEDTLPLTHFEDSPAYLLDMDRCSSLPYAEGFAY
Sequence of ELF1 (P32519 whole entry): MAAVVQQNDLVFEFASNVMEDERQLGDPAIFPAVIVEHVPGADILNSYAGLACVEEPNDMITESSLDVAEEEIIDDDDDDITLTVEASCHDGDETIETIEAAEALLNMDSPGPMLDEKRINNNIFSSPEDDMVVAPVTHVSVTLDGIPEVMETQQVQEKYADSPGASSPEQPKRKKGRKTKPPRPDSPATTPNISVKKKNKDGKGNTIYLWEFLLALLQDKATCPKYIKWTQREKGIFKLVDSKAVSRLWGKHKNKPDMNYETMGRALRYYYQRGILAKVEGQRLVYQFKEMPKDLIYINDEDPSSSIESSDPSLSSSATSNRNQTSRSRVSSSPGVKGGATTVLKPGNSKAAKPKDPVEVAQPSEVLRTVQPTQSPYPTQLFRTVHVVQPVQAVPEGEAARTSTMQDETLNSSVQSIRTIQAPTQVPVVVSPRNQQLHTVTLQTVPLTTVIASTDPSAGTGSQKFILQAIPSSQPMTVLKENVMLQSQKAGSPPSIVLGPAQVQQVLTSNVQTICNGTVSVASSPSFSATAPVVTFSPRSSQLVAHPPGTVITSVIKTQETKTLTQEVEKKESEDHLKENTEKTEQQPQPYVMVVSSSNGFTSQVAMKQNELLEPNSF
Sequence of SPIB (Q01892 whole entry): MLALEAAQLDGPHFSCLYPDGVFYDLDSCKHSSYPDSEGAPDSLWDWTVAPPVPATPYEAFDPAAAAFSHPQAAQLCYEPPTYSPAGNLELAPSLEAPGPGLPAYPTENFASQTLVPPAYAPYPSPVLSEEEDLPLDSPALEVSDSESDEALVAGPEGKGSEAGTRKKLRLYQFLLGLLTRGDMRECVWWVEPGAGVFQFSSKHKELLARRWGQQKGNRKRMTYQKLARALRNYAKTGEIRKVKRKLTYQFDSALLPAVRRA
Sequence of ELF4 (Q99607 whole entry): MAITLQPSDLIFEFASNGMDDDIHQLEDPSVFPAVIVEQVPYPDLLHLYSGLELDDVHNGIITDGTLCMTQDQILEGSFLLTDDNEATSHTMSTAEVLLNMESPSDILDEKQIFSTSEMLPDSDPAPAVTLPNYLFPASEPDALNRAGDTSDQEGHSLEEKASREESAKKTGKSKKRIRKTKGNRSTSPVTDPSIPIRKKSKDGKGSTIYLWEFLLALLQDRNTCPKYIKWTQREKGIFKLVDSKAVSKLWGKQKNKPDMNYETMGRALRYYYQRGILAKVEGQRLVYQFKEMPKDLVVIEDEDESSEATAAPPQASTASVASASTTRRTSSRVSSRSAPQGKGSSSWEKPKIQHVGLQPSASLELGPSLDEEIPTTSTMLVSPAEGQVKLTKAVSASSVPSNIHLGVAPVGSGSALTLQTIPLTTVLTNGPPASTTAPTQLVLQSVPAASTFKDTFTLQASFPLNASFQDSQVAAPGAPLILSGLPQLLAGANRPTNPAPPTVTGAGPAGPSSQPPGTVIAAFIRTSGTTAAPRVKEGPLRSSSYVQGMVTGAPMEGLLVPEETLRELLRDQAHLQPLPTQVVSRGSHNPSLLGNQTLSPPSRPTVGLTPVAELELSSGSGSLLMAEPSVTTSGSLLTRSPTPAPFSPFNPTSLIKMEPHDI

For TTAGTA, the binding signal in assay [1] is 1.23 fold enrichment (6-mer frequency, TF over GST control); in assay [2] it was 1.13 fold enrichment (6-mer frequency, TF over GST control); in assay [3], 1.21 fold enrichment (6-mer frequency, TF over GST control); in assay [4] it was 1.21 fold enrichment (6-mer frequency, TF over GST control); in assay [5], 1.12 fold enrichment (6-mer frequency, TF over GST control); in assay [6], 1.08 fold enrichment (6-mer frequency, TF over GST control). The binding signal in [7] was 1.06 fold enrichment (6-mer frequency, TF over GST control); in assay [8], 1.08 fold enrichment (6-mer frequency, TF over GST control); in assay [9], 1.05 fold enrichment (6-mer frequency, TF over GST control); in assay [10] it was 1.15 fold enrichment (6-mer frequency, TF over GST control); in assay [11], 1.68 fold enrichment (6-mer frequency, TF over GST control); in [12], 1.16 fold enrichment (6-mer frequency, TF over GST control). The binding signal is 1.1 fold enrichment (6-mer frequency, TF over GST control) in [13]; 1.12 fold enrichment (6-mer frequency, TF over GST control) in assay [14]; 1.22 fold enrichment (6-mer frequency, TF over GST control) in assay [15]; 1.15 fold enrichment (6-mer frequency, TF over GST control) in assay [16]; 2.39 fold enrichment (6-mer frequency, TF over GST control) in assay [17]; 1.11 fold enrichment (6-mer frequency, TF over GST control) in assay [18].
